Measurements taken from PubChem BioAssay (NCI).
This is part of a sample that, as a whole, favours compounds with a hit. Of some 83,000 tested, about 20% had one in any assay.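 96-well plates, one dose, 48 hours. Percent growth reported; active if below 10.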 Active and inactive are the calls of the source.

Key:
Test in all cases: NCI-60 one-dose screen, 48 h (100 = growth as untreated, 0 = no growth, -100 = all killed)
Conditions in all cases: 10 µM unless noted
NCI-H226 lung = test system: NCI-H226 lung
NCI-H322M lung = test system: NCI-H322M lung
HOP-62 NSCLC = test system: HOP-62 NSCLC
NCI-H460 lung = test system: NCI-H460 lung
HOP-92 NSCLC = test system: HOP-92 NSCLC
NCI-H522 lung = test system: NCI-H522 lung
A549/ATCC NSCLC = test system: A549/ATCC NSCLC
786-0 renal = test system: 786-0 renal
COLO 205 colon = test system: COLO 205 colon
NCI-H23 lung = test system: NCI-H23 lung

Measured: growth

COc1cc(C(=O)/C=C/c2c(C(F)(F)F)nc3sccn23)cc(OC)c1OC
inactive: NCI-H226 lung 29.1% | NCI-H322M lung 13.8% | HOP-92 NSCLC 40.1% | A549/ATCC NSCLC 11.3%
active: HOP-62 NSCLC 4.69% | NCI-H460 lung -72.1% | NCI-H522 lung -63.1% | 786-0 renal 3.07% | COLO 205 colon -76.7%

CCCCCCCCCOc1c(OC)cc(C2CC(=O)Nc3c2c(C)nn3-c2nc3ccccc3[nH]2)cc1OC (centres undefined)
active: NCI-H23 lung -50% | NCI-H226 lung -61.6% | NCI-H322M lung -58.1% | HOP-62 NSCLC -32.9% | NCI-H460 lung -23.4% | A549/ATCC NSCLC -56% | 786-0 renal -70.7% | COLO 205 colon 3.77%

COc1ccc(C(=NN=C(N)N)c2ccc(OC)cc2)cc1
inactive: NCI-H23 lung 41.3% | NCI-H226 lung 50.3% | NCI-H322M lung 49% | HOP-62 NSCLC 36.6% | NCI-H460 lung 29.8% | NCI-H522 lung 34% | A549/ATCC NSCLC 46.1% | 786-0 renal 45.4%
active: COLO 205 colon -7.03%

COC(=O)[C@]12CC[C@@H](C)[C@H](C)[C@@H]1C1=CC[C@@H]3[C@@]4(C)C(C=O)=C[C@@](C)(CO)[C@@H]4[C@H](O)C[C@@]3(C)[C@]1(C)CC2
active: NCI-H23 lung -17.1% | NCI-H226 lung 3.36% | NCI-H460 lung -35% | NCI-H522 lung -37.5% | A549/ATCC NSCLC -1.72% | 786-0 renal -30.4% | COLO 205 colon -28%
inactive: NCI-H322M lung 32.9% | HOP-62 NSCLC 11.9%

O=C(Nc1cccc(C(F)(F)F)c1)Nc1cccc(C(F)(F)F)c1
active: NCI-H23 lung 1.97% | NCI-H226 lung -1.66% | HOP-62 NSCLC -1.14% | NCI-H460 lung 5.08% | NCI-H522 lung -35% | A549/ATCC NSCLC -1.94% | 786-0 renal 8.34% | COLO 205 colon -85.2%
inactive: NCI-H322M lung 16.7%

O=C(Nc1cccc(Oc2nnc(Cl)c3ccccc23)c1)Nc1ccc(Cl)c(C(F)(F)F)c1
active: NCI-H23 lung -52.4% | NCI-H226 lung -28.2% | NCI-H322M lung -5.16% | HOP-62 NSCLC -81.6% | NCI-H460 lung -77.4% | NCI-H522 lung -67.5% | A549/ATCC NSCLC -21.9% | 786-0 renal -42.8% | COLO 205 colon -69.3%

COc1nc(N(C)O)nc(N(C)O)n1
inactive: NCI-H23 lung 43.9% | NCI-H226 lung 49.3% | NCI-H322M lung 37.7% | HOP-62 NSCLC 26.6% | NCI-H522 lung 56.5% | A549/ATCC NSCLC 33.7% | COLO 205 colon 19.6%
active: NCI-H460 lung 8.71% | 786-0 renal 8.76%

C=C(C)[C@@H]1CC[C@]2(C)[C@H](CC=C3[C@@H]4CC(C)(C)CC[C@]4(C(N)=O)CC[C@]32C)[C@@]1(C)CCC#N
inactive: NCI-H23 lung 27.9% | NCI-H226 lung 49.7% | NCI-H322M lung 72.1% | HOP-62 NSCLC 56.7% | NCI-H460 lung 12.8% | A549/ATCC NSCLC 17.6% | 786-0 renal 26.1%
active: NCI-H522 lung 7.77% | COLO 205 colon -12.1%

CCN1C(=O)N(CC)C2Nn3c(s/c(=C4\C(=O)N(C)c5ccccc54)c3=O)=NC21 (centres undefined)
active: NCI-H522 lung 0.903% | COLO 205 colon 8.23%
inactive: NCI-H23 lung 44.3% | NCI-H226 lung 78.9% | NCI-H322M lung 75% | HOP-62 NSCLC 58.4% | NCI-H460 lung 22.6% | A549/ATCC NSCLC 49.3% | 786-0 renal 27.8%

CNC(=O)c1cc(Oc2ccc3nc(Nc4ccc(Cl)c(C(F)(F)F)c4)ccc3c2)ccn1
inactive: NCI-H23 lung 72.5% | NCI-H226 lung 56.9% | NCI-H322M lung 89.2% | HOP-62 NSCLC 85.1% | NCI-H460 lung 55.8% | NCI-H522 lung 22.7% | A549/ATCC NSCLC 48.2% | 786-0 renal 85% | COLO 205 colon 52.6%
